Assay outcomes from PubChem.
NPR1 antag = blocks ANP-stimulated signaling of human Npr1 receptor; HEK293 hNpr1 GloSensor cGMP, ANP-stimulated luminescence; Potency, µM (highest dose often 46.3 µM), usual class: inhibitors; 76,000 compounds, 1.6% hits; AID 1347048; calls by dose curve; note: nearly all actives have a fitted effect of over 60% in size
Target sequence (P16066 whole entry, looked up): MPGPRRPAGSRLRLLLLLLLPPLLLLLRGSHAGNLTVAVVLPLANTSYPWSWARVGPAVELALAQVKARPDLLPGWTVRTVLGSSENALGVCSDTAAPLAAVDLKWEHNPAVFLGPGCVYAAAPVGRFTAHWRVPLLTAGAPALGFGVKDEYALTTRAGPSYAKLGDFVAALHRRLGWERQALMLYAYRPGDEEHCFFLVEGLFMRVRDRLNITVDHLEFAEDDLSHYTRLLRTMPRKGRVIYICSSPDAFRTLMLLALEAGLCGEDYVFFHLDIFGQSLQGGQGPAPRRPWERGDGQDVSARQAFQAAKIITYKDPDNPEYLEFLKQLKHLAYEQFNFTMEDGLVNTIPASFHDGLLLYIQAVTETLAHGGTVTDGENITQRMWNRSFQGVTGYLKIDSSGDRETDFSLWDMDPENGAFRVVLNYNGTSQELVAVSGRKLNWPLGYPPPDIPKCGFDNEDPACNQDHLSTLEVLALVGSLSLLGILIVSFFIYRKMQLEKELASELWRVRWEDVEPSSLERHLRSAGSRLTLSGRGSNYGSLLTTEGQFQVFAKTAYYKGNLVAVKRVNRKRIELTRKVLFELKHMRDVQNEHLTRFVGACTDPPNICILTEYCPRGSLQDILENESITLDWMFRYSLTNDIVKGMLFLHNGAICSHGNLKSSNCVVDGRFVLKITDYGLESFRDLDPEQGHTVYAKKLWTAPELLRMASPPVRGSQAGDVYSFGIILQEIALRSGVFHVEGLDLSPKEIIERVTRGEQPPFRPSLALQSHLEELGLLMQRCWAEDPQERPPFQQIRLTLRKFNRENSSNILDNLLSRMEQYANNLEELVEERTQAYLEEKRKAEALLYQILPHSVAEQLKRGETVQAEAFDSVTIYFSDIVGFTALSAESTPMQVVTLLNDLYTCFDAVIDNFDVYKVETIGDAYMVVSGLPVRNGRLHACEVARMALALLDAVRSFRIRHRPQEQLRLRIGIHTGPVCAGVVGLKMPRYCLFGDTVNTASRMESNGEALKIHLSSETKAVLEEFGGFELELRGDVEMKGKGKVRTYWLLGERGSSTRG
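Compound pre-incubated 30 min at room temperature on GloSensor-loaded HEK293 cells stably carrying hNpr1 and the pGS-40F cGMP biosensor. Stimulation uses hNppA at 0.1 nM final; luminescence is taken at baseline and 20 min post-agonist.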
GPT2 inhibitor = inhibitors of human GPT2 alanine aminotransferase; Potency, µM (titrated, usually from 57.7 µM), usual class: inhibitors; AID 1671188; 100,000 compounds, 0.25% hits; Recombinant GPT2, coupled pyruvate oxidase/HRP Amplex Red fluorescence; Q8TD30; note: nearly all actives have a fitted effect of over 60% in size
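Fluorescence read-out: pyruvate from GPT2 turnover coupled to pyruvate oxidase, HRP and Amplex Red (0.2mM ThPP, 0.2U/mL PO and HRP, 50uM Amplex final). Substrates 250uM a-KG, 2mM L-alanine; enzyme 10ng/uL; 30 min RT.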
FLuc inh = inhibitors of firefly (Photinus pyralis) luciferase; purified P. pyralis luciferase, luminescence, biochemical; 76,000 compounds, 2.5% hits; Potency, µM (top dose mostly 115 µM), actives largely listed as inhibitors; P08659; note: nearly all actives have a fitted effect of over 65% in size
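Purified P. pyralis luciferase (10nM final) in 50mM Tris acetate pH 7.5, 10mM Mg acetate, 0.01% Tween-20, 0.05% BSA with 10uM D-luciferin and 10uM ATP. Compounds titrated qHTS. Luminescence imaged on CCD.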
3T3 cytotox = cytotoxic compounds in NIH 3T3 cells. Potency, µM (highest dose often 96.7 µM), actives largely listed as inhibitors. 94,000 compounds, 4.3% hits. NIH 3T3 viability, CellTiter-Glo ATP luminescence, 48-72 h. AID 1345082; note: nearly all actives have a fitted effect of over 55% in size
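ATP-dependent luminescence (CellTiter-Glo) served as the viability signal for NIH 3T3 cells treated with compound for 48 or 72 hr at 37 °C.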
HEK cytotox = HEK 293 cell cytotoxicity. HEK 293 viability, ATP luminescence (CellTiter-Glo), 48-72 h. Potency, µM (highest dose often 115 µM), hits mostly inhibitors. 94,000 compounds, 6.6% hits; note: nearly all actives have a fitted effect of over 60% in size
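Read-out: CellTiter-Glo ATP luminescence. Cells: HEK 293, 250 cells/well. Exposure: 48 or 72 hr, 37 degree Celsius.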
Large screens that a line does not name were inactive. Only some compounds are listed: those with a hit (about 10% of all), similar ones and a draw of the others. Unless noted, calls come from the whole dose curve; as a rule, active = well fitted curve in the direction sought with a large enough effect; inconclusive = small, poorly fitted or top-dose-only effect, or another doubt; inactive = no such curve, though single readings can be large; an effect the other way counts as inactive or inconclusive.

CN1CCC(NC(=O)c2cccc3c2CCN3C(=O)Nc2ccccc2)CC1	FLuc inh 22.4µM, 3T3 cytotox inconclusive
CC1(Cc2ccc3c(c2)OCO3)CCCN(C(=O)CCCn2ccnc2)C1 (stereo not drawn)	3T3 cytotox inconclusive, HEK cytotox 40µM
CNC(C)c1ccc(OC(F)(F)F)cc1 (stereo not drawn)	none (no result: NPR1 antag, FLuc inh)
COc1ccc(CN2CCNc3cc(-c4ccccc4)ncc3C2)cc1	FLuc inh inconclusive, 3T3 cytotox inconclusive, HEK cytotox 50µM
O=C1NC(=NC2CCCC2)C2(CCN(CC3CC3)CC2)N1c1cc(F)cc(F)c1	3T3 cytotox 31.6µM (no result: NPR1 antag, FLuc inh)
CCCc1noc(-c2ccn3c(CNC(=O)Cc4ccccc4Cl)nnc3c2)n1	none
Cc1cc(CNC(=O)c2cc(-c3ccccc3)cc3c2OCCN3C)no1	3T3 cytotox inconclusive, HEK cytotox 100µM
Cc1cccc(CC(=O)NC2CCN(c3cc(-c4cccs4)[nH]n3)C2)c1 (stereo not drawn)	GPT2 inhibitor inconclusive, 3T3 cytotox inconclusive, HEK cytotox 35µM
O=C(NCc1ccccc1F)c1noc(-c2ccc3c(c2)OCO3)n1	FLuc inh 32µM, 3T3 cytotox inconclusive
C#CCN(C)C(=O)[C@@H](C)C1CC[C@@]2(C)Cc3sc(NCCCC)nc3[C@@H](C)[C@@H]2[C@H]1O (stereo partly drawn)	GPT2 inhibitor inconclusive, FLuc inh 18µM, 3T3 cytotox inconclusive, HEK cytotox inconclusive
O=C(NCc1cccs1)C1CCN(C(=O)c2ccc(-c3cncnc3)cc2)CC1	none (no result: NPR1 antag, GPT2 inhibitor, FLuc inh)
O=C(Cn1c(=O)oc2ccccc21)NC1CCCN(CCCc2ccccc2)C1 (stereo not drawn)	3T3 cytotox inconclusive
CN(C)CCCC(=O)N1Cc2ccccc2CC2(CCCCN2CC2CCNCC2)C1 (stereo not drawn)	none (no result: NPR1 antag, FLuc inh)
O=C(NCc1ccc(F)cc1)c1cc(-c2ccc(Cl)cc2Cl)c2nncn2n1	3T3 cytotox 44.7µM, HEK cytotox 89.1µM (no result: NPR1 antag, FLuc inh)
CC(C)C(=O)N1CCc2c(n(Cc3ccccc3)n(-c3ccccc3)c2=O)C1	3T3 cytotox 22µM
O=C(CN1C(=O)C(c2ccccc2)=NC12CCCCC2)NC1CCCC1	3T3 cytotox inconclusive, HEK cytotox 28.2µM
Fc1ccc(-c2ccc3ncc(Nc4ccnc(N5CCOCC5)c4)n3n2)cc1	NPR1 antag inconclusive, 3T3 cytotox 8.9µM, HEK cytotox 32µM
CN(C)c1cc(=O)c2ccnc(-c3cccc(CO)c3)c2o1	3T3 cytotox inconclusive
CC(=O)N1CCN(c2cc(-c3ccccc3)nc3c(C)noc23)CC1	GPT2 inhibitor inconclusive, 3T3 cytotox 89µM
CC(C)Cc1cc(CC2(NC3CCOCC3)COC2)no1	none
CC(=O)N1CCC(c2nnc3n2C(C(=O)NCc2ccc(F)c(F)c2)CC3)CC1 (stereo not drawn)	none (no result: NPR1 antag, FLuc inh)
C[S+](=O)([O-])N1CC2(CCN(Cc3c[nH]c4ccccc34)CC2)Cc2ccccc21	3T3 cytotox 25µM, HEK cytotox 45µM (no result: NPR1 antag, FLuc inh)
CN1CCCN(C(=O)c2ccc(Cl)cc2)c2ccccc21	3T3 cytotox inconclusive, HEK cytotox inconclusive
Cc1ccccc1C(=O)N1CCC2(CC1)CC(c1cccc(C(F)(F)F)c1)=NO2	3T3 cytotox inconclusive, HEK cytotox 32µM (no result: NPR1 antag, GPT2 inhibitor, FLuc inh)
Cc1ccc(C)c(OCC(=O)c2ccc3c(c2)N(C(C)C(=O)NCC2CCCO2)C(=O)CO3)c1 (stereo not drawn)	HEK cytotox 45µM
O=C1COc2ccc(OCc3cncs3)nc2CN1Cc1ccccc1	3T3 cytotox inconclusive, HEK cytotox inconclusive
CNC(=O)CCn1ncc2cc(OCc3ccccc3-c3ccc(OC)cc3C)ccc21	FLuc inh inconclusive, 3T3 cytotox inconclusive, HEK cytotox 100µM
Cn1c2c(c3cc(F)ccc31)CN(C(=O)Nc1ccc(Cl)cc1Cl)CC2	3T3 cytotox inconclusive, HEK cytotox inconclusive
Cc1cc(C)n(CCC(=O)N[C@@H]2CN(c3ccncn3)C[C@H]2CN(C)C)n1	none
O=C1Nc2ccccc2CN(CC2CCCC2)C12CCNC2 (stereo not drawn)	3T3 cytotox inconclusive (no result: NPR1 antag, FLuc inh)
COc1ccc(CN2CCc3nc(C(=O)NCc4cccc(F)c4)oc3CC2)cc1OC	3T3 cytotox inconclusive, HEK cytotox inconclusive
CN(Cc1ccccc1)Cc1ccc(-c2ccccc2)cc1	HEK cytotox inconclusive
Cc1cc(F)ccc1OCC(=O)c1ccc2c(c1)N(C(C)C(=O)NCc1ccc(F)cc1)C(=O)CO2 (stereo not drawn)	3T3 cytotox inconclusive, HEK cytotox 45µM
COc1ccnc(N2CC[C@H](c3nnc(-c4ccc(N(C)C)cc4)o3)C2)n1	3T3 cytotox inconclusive, HEK cytotox inconclusive
CC(=O)Nc1cccc(C(=O)N2CCC(n3cc(-c4nc(-c5ccccc5)no4)nn3)C2)c1 (stereo not drawn)	FLuc inh inconclusive, 3T3 cytotox inconclusive, HEK cytotox inconclusive
COc1cccc(Nc2cnc3ccc(N4CCOCC4)nn23)c1	GPT2 inhibitor inconclusive, 3T3 cytotox inconclusive
COc1ccc(C(=O)NCCn2ccn3nc(-c4cccc(OC)c4)cc3c2=O)cc1	3T3 cytotox inconclusive, HEK cytotox inconclusive
Cc1ccccc1C(=O)N1CCCN(c2cc(-c3ccccc3)[nH]n2)CC1	GPT2 inhibitor inconclusive, HEK cytotox inconclusive
COc1ccccc1C(=O)NCc1nnc2c(-c3nc(C4CC4)no3)cccn12	none
COc1ccc(F)cc1-c1ccc(CN2CCC(NC(=O)c3cccc(Cl)c3)C2)cc1 (stereo not drawn)	3T3 cytotox 22µM, HEK cytotox 22µM (no result: NPR1 antag, GPT2 inhibitor, FLuc inh)
Cc1ccc(C(=O)N2CCC(Oc3ccc(C(N)=O)cn3)CC2)cc1C	NPR1 antag inconclusive, 3T3 cytotox inconclusive, HEK cytotox inconclusive
O=C(c1ccc(Cl)cc1)N1CCCC(C(=O)N2CCC(c3nc4ncccc4[nH]3)C2)C1 (stereo not drawn)	none (no result: NPR1 antag, FLuc inh)
O=c1n(-c2ccc(Cl)cc2)nc2n1CCN(Cc1ccc(C(F)(F)F)cc1)C2	3T3 cytotox inconclusive, HEK cytotox inconclusive (no result: NPR1 antag, FLuc inh)
N#Cc1ccc(CN2CCCCCCNC(=O)[C@@H]3C[C@@H](C(=O)NCCc4cnc[nH]4)C[C@@H]32)cc1	none
Cc1ccc(C2=NC3(CCN(C(=O)c4ccsc4)CC3)ON2)cc1	FLuc inh 40µM
Cn1nc(C(=O)NC2CCc3nn(CC4CC4)c(=O)n3CC2)c2ccccc21 (stereo not drawn)	none
CN(Cc1ccc(-c2ccccc2)cc1)C(=O)C1CC1	NPR1 antag inconclusive, FLuc inh 50µM, 3T3 cytotox inconclusive, HEK cytotox inconclusive
